# Data published in PubChem BioAssay (NCATS).
# Results filed as inconclusive are left out. Entries that show only a call come without a potency. Active and inactive are the calls of the source. Unless noted, the call rests on the fitted dose curve; in most records, active means well fitted curve in the direction sought with a large enough effect; inconclusive means small, poorly fitted or top-dose-only effect, or another doubt; inactive means no such curve, though single readings can be large; an effect the other way counts as inactive or inconclusive.
# Key:
# [1] = qHTS Assay for Lipid Storage Modulators (AID 1519); settings: Drosophila S3 cells, BODIPY lipid droplet/cell ratio, laser cytometry, cells loaded with oleic acid
# Outline: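 Cells seeded at 5,000 per well were treated with compounds over a concentration series and loaded with oleic acid (400 uM, as added). Lipid droplet fluorescence (488 nm excitation, 500-530 nm channel) was read by laser-scanning cytometry and normalized to 20 uM Triacsin C.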
# [2] = target: DNA repair nuclease/redox regulator APEX1 (Homo sapiens) (UniProt P27695); assay: qHTS Validation Assay for Inhibitors of the Human Apurinic/apyrimidinic Endonuclease 1 (APE1) (AID 1705;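 further: TAMRA fluorescence gain over two minutes as APE1 cuts a quenched THF abasic duplex; series mostly up to about 57 µM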)
# Outline: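 Activity read as rising fluorescence (598 nm emission, 525 nm excitation) from incision of a TAMRA/BHQ-2 duplex carrying a THF abasic site (50 nM). Compound and enzyme sat 15 min at RT before substrate start; signal change between first and third 60-s reads.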
# [3] = Counterscreen for APE1 Inhibitors: Fluorescent Dye Displacement Validation Assay (AID 1707)
# Outline: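 Assay buffer: Tris-HCl pH7.5 with 50mM NaCl, 2 mM MgCl2, 0.01% Tween-20. Dye 250 nM, duplex 50 nM final. Readout: decrease in ThO endpoint fluorescence, 480 nm excitation, 540 nm emission.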
# [4] = qHTS for differential inhibitors of proliferation of Plasmodium falciparum line 7G8 (AID 1815);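 further: potency means the concentration at half of the fitted maximal effect; parasite growth measured after three days of incubation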
# [5] = qHTS for differential inhibitors of proliferation of Plasmodium falciparum line Dd2 (AID 1882); settings: Potency: Plasmodium falciparum Dd2 proliferation inhibition; further: series mostly up to about 29 µM; nearly all actives have a fitted effect of over 65% in size
# Outline: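 Dd2-infected erythrocytes (0.3% parasitemia, 2.5% hematocrit final) incubated with compound 72 h at 37 C, 5% CO2; lysed with saponin/Triton buffer containing SYBR Green I, incubated overnight in the dark, then read by fluorescence (485/535 nm). Normalized to 0.29 uM artemisinin and DMSO.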
# [6] = qHTS for differential inhibitors of proliferation of Plasmodium falciparum line W2 (AID 1883); settings: Potency: Plasmodium falciparum W2 proliferation inhibition;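 further: potency means the concentration at half of the fitted maximal effect; parasites grown with compound for 72 h before lysis and staining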
# [7] = target: ATP-dependent DNA helicase Q1 (Homo sapiens) (UniProt P46063); assay: qHTS Validation Assay for Inhibitors of RecQ-Like Dna Helicase 1 (RECQ1) (AID 2353)
# Outline: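 50 nM RECQ1T1 preincubated 15 min with compound in Tris pH 8.0 buffer with MgCl2, DTT, Tween-20 and 2.5 ug/ml poly(dI-dC); started with 200 nM TAMRA/BHQ-2 forked duplex and 2 mM ATP. Unwinding read as fluorescence (525/598 nm), two reads 2 h apart.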
# [8] = target: RecQ-like DNA helicase BLM (Homo sapiens) (UniProt P54132); assay: qHTS Validation Assay for Inhibitors of Bloom's syndrome helicase (BLM) (AID 2364)
# Outline: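 Forked 20-bp duplex substrate (200 nM, TAMRA/BHQ-2) plus 2 mM ATP added after 15 min compound preincubation with 50 nM enzyme, pH 8.0, poly(dI-dC) 2.5 ug/ml. Strand separation followed by fluorescence (525/598 nm) over 2 h, normalized to enzyme-free and DMSO controls.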
# [9] = Quantitative high throughput screen for delayed death inhibitors of the malarial parasite plastid, 96 hour incubation (AID 488745);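 further: luciferase-expressing P. falciparum in erythrocytes at 2% hematocrit and 0.1% parasitemia; series mostly up to about 29 µM; nearly all actives have a fitted effect of over 70% in size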
# Outline: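 Infected erythrocytes were added to compound in Albumax-supplemented RPMI 1640 at 0.1% parasitemia and 2% hematocrit (final), incubated 96 h at 37 C under 5% CO2, then luciferase reagent was added and luminescence measured.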
# [10] = Quantitative high throughput screen for delayed death inhibitors of the malarial parasite plastid, 48 hour incubation (AID 488752); further: nearly all actives have a fitted effect of over 65% in size
# Outline: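 Readout is firefly luciferase luminescence from a reporter integrated into the parasite genome, with lower signal taken as inhibited growth. Infected red cells (0.1% parasitemia, 2% hematocrit final) are cultured with compound for one 48 h cycle at 37 C.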
# [11] = target: M-phase phosphoprotein 8 (Homo sapiens) (UniProt Q99549); assay: qHTS Validation Assay for Inhibitors for MPP8 Chromodomain Interactions with Methylated Histone Tails (AID 488949);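 further: AlphaScreen signal from MPP8 chromodomain bound to biotinylated H3K9me3 peptide; top concentration of the series differs between compounds; nearly all actives have a fitted effect of over 55% in size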
# Outline: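 AlphaScreen proximity signal from streptavidin donor and Ni-chelate acceptor beads (10 ug/mL each) reported binding of MPP8 to trimethyl-K9 H3(1-18) peptide, both at 50 nM. The complex formed 30 min before a 30 min compound exposure at room temperature, in PBS pH 7.4.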
# [12] = target: Thyrotropin receptor (Homo sapiens) (UniProt P16473); assay: qHTS Assay for Antagonists of the Thyroid Stimulating Hormone Receptor (AID 488980); further: series mostly up to about 58 µM
# Outline: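 Inhibition of cAMP raised by EC80 TSH (4 nM final) was read by HTRF, with lysate cAMP competing against cAMP-d2 for cryptate antibody after 30 min at room temperature. The cells were transfected HEK293 held in phosphodiesterase inhibitor RO 20-1724 at 70 uM.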
# [13] = target: Thyrotropin-releasing hormone receptor (Homo sapiens) (UniProt P34981); assay: qHTS for Small Molecule Agonists and Allosteric Enhancers of Human TRH Receptor: Validation Screen for Agonists (AID 493127;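 active means calcium activation more than 3 SD above the typical response in the agonist read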;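 further: intracellular calcium rise by fluo-8 fluorescence before TRH EC20 addition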); settings: TRH receptor agonist cell assay; at 2 µM; stronger effect = higher value
# Outline: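 Cells 2000/well, 10% FCS, 18 h 33.5C/5% CO2 → fluo-8 Ca dye, RT 30 min–1.5 h → FDSS baseline 10 × 1 s → compound added → 230 cycles (1 s/cycle) agonist mode. TRH controls.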
# [14] = target: Galactokinase (Homo sapiens) (UniProt P51570); assay: qHTS Validation Assay for Inhibitors of Human Galactokinase (GALK) (AID 493189)
# Outline: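 Inhibition was measured as remaining ATP, detected by luciferase luminescence after a 1 h room-temperature reaction. Final conditions: 5 nM GALK, 100 uM galactose, 35 uM ATP, pH 8.0 HEPES buffer.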
# [15] = Validation screen for small molecules that induce DNA re-replication in SW480 colon adenocarcinoma cells (AID 504364)
# Outline: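 250 cells/well; compound pinned in; 48 hr, 37 C, 5% CO2; Hoechst added, 40 min; nuclear fluorescence imaged, 405 ex / 500-530 em; re-replication scored as increase in high-intensity nuclei.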
# [16] = target: Ubiquitin carboxyl-terminal hydrolase 1 (Homo sapiens) (UniProt O94782); assay: Inhibitors of USP1/UAF1: Pilot qHTS (AID 504865);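 further: rhodamine fluorescence freed from ubiquitin-rhodamine substrate followed over time; top concentration of the series differs between compounds; nearly all actives have a fitted effect of over 35% in size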
# Outline: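 Deubiquitinase activity followed as kinetic rhodamine fluorescence release from 150 nM Ub-Rho. 1 nM USP1/UAF1 with compound, after 15 min room-temperature preincubation, in HEPES pH 7.8 buffer containing TCEP, EDTA, BSA and Tween-20.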
# [17] = target: DNA dC->dU-editing enzyme APOBEC-3G (Homo sapiens) (UniProt Q9HC16); assay: qHTS for inhibitors of Vif-A3G interactions: Validation (AID 588379)
# Outline: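 HeLa cells stably expressing Vif and A3G-eYFP, 700 cells/well, incubated overnight at 37 deg C, then exposed to compound overnight at 37 deg C. Inhibition of Vif-mediated degradation read as increased yellow fluorescence (Ex 488/Em 500-530) by laser-scanning cytometry.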
# [18] = system: Zika virus NS2B-NS3 protease; assay: Primary screen GU AMC qHTS for Zika virus inhibitors (AID 1347154); further: nearly all actives have a fitted effect of over 70% in size
# Outline: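 Fluorogenic AMC-substrate cleavage by noncovalent NS2B-NS3 protease complex (25 nM, pH 8.0 Tris buffer with Tween 20) followed for 15 minutes at room temperature (~20% conversion). Percent inhibition from ex340/em450 signal change, fitted by 4-parameter Hill equation.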
# [19] = Primary qHTS for small molecule stabilizers of the endoplasmic reticulum resident proteome: Secreted ER Calcium Modulated Protein (SERCaMP) assay (AID 1508630)
# Outline: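 GLuc-SERCaMP-expressing SH-SY5Y cells, pretreated 16 h with compound, are challenged with thapsigargin to empty ER calcium stores; after 4 h, coelenterazine is added directly to the medium and luminescence is imaged.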
# Sequence of ATP-dependent DNA helicase Q1 (Homo sapiens) (P46063 whole entry, looked up): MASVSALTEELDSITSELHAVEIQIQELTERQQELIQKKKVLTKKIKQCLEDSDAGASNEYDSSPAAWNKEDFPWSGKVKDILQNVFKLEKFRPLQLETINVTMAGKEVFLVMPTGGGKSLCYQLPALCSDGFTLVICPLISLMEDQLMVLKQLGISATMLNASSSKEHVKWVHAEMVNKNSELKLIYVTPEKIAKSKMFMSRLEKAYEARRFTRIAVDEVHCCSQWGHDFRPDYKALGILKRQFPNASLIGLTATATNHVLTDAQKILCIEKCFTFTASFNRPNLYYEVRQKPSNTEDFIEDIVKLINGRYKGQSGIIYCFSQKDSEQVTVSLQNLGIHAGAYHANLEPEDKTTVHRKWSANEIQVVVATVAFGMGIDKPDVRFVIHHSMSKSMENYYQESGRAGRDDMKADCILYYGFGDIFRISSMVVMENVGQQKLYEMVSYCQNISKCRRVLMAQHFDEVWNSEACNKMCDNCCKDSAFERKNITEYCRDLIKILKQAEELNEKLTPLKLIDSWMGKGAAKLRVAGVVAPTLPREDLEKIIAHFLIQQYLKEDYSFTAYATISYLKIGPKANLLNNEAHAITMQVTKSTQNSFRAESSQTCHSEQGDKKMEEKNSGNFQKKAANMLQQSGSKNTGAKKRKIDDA
# Sequence of Galactokinase (Homo sapiens) (P51570 whole entry, looked up): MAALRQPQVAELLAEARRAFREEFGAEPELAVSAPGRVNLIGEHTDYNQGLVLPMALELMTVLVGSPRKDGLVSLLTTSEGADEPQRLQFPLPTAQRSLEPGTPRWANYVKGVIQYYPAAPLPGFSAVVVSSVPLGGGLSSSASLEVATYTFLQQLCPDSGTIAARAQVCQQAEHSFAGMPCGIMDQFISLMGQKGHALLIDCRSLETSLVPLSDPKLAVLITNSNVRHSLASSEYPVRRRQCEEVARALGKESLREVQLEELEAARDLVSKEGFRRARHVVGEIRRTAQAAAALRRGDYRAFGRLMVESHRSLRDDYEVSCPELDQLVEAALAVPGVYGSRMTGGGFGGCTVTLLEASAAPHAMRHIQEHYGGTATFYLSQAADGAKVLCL
# Sequence of Thyrotropin receptor (Homo sapiens) (P16473 whole entry, looked up): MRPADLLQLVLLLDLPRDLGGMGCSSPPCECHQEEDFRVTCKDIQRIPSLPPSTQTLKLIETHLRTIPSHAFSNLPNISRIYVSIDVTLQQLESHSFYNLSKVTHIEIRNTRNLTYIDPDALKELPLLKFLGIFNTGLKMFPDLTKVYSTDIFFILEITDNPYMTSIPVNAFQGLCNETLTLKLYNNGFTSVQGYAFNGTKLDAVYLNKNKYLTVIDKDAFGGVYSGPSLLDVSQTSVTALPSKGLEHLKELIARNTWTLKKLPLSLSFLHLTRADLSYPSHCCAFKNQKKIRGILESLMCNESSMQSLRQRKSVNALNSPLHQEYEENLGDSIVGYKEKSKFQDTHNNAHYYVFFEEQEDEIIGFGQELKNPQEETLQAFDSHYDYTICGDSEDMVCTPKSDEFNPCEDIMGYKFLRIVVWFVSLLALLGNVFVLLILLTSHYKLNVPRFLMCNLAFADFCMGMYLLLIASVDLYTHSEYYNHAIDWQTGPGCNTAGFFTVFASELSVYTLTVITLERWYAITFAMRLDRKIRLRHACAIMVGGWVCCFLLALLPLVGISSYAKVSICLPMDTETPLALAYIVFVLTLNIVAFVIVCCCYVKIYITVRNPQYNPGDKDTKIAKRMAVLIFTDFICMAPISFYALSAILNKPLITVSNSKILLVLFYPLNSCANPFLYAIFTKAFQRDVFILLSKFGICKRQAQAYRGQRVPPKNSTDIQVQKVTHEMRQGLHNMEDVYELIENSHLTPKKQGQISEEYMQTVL
# Sequence of Thyrotropin-releasing hormone receptor (Homo sapiens) (P34981 whole entry, looked up): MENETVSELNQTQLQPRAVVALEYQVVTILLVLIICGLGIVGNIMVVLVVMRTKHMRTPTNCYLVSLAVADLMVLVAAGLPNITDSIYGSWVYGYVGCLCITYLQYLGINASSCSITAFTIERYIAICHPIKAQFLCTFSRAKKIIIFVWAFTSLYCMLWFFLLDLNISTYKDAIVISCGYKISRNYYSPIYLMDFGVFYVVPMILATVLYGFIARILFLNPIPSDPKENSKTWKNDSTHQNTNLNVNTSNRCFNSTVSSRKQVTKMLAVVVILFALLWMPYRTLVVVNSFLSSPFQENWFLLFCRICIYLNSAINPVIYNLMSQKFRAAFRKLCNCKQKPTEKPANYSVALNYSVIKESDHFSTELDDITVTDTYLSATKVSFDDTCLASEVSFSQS
# Sequence of RecQ-like DNA helicase BLM (Homo sapiens) (P54132 whole entry, looked up): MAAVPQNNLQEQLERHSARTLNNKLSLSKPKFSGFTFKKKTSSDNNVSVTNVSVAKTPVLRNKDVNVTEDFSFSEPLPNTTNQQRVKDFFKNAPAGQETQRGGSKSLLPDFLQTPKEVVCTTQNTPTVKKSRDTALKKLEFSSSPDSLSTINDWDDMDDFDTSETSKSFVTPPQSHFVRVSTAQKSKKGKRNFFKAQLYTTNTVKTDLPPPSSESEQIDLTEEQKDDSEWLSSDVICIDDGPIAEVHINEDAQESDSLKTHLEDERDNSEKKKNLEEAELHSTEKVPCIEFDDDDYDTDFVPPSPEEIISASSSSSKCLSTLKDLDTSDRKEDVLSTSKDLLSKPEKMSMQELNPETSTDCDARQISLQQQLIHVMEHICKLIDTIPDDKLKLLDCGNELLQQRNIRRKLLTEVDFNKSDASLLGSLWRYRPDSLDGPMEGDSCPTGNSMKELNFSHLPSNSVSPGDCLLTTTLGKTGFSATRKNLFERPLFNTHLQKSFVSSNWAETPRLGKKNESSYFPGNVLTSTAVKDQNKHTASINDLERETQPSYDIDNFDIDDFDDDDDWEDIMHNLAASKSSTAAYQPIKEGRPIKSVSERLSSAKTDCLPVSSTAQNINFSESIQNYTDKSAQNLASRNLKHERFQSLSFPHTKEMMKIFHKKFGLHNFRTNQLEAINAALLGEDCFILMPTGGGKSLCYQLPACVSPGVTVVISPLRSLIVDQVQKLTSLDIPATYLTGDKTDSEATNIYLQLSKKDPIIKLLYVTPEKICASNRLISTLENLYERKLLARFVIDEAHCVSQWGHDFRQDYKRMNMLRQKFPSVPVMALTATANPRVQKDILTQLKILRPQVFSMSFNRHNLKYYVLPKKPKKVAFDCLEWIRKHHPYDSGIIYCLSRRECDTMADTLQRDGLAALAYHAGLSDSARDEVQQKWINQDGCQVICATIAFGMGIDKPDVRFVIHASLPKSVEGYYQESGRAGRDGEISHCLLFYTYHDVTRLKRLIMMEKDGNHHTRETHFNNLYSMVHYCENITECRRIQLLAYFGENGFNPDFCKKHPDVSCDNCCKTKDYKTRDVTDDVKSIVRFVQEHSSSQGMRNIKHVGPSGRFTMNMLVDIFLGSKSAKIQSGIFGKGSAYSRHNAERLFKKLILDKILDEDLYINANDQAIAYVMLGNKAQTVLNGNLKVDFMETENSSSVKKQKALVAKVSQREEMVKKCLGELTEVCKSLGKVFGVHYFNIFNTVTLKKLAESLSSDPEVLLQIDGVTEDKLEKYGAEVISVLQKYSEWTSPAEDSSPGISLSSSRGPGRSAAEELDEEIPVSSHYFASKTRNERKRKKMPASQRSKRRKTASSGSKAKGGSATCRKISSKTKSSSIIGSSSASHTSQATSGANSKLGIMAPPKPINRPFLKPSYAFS
# Sequence of DNA dC->dU-editing enzyme APOBEC-3G (Homo sapiens) (Q9HC16 whole entry, looked up): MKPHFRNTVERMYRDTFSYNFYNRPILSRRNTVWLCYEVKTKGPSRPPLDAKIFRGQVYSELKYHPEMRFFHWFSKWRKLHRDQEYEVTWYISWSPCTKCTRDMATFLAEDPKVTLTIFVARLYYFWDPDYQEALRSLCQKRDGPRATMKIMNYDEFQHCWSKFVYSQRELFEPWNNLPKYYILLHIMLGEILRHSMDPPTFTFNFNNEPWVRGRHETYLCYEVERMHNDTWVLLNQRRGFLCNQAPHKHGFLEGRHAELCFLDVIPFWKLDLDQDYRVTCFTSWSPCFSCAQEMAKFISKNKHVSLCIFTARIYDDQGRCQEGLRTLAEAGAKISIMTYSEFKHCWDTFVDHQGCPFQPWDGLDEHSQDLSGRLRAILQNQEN
# Sequence of Ubiquitin carboxyl-terminal hydrolase 1 (Homo sapiens) (O94782 whole entry, looked up): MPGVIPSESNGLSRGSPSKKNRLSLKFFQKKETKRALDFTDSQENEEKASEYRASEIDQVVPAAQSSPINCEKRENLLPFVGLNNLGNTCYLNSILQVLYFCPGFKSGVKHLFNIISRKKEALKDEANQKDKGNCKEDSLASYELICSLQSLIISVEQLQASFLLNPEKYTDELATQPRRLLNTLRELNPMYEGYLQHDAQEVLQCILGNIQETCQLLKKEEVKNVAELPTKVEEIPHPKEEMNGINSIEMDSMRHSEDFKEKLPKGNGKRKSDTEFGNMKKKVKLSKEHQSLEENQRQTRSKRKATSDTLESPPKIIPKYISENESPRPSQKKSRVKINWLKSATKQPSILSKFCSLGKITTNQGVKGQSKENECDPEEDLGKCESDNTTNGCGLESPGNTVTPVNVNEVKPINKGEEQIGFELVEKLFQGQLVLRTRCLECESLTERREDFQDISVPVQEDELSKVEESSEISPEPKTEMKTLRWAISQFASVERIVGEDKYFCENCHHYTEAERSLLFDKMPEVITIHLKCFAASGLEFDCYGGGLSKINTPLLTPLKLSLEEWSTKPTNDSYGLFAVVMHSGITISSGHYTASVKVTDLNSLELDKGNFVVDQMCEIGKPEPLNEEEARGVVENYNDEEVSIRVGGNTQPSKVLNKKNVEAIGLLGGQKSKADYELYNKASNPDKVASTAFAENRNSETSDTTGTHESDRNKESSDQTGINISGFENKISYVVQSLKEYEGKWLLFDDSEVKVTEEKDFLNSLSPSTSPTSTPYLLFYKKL
smiles,measurement,setting,value
NCCCCCCNS(=O)(=O)c1cccc2c(Cl)cccc12,max response,[1]; measured here: cell count channel max response,13.8%
same,max response,[1]; measured here: lipid channel max response,16.8%
same,Potency,[2],inactive
same,Potency,[3],inactive
same,Potency,[4],11.2 µM (active)
same,Potency,[5],inactive
same,Potency,[6],12.6 µM (active)
same,Potency,[7],inactive
same,Potency,[8],inactive
same,Potency,[9],inactive
same,Potency,[10],inactive
same,Potency,[11],inactive
same,outcome,[12],inactive
same,activation,[13],2.44% (inactive)
same,outcome,[14],inactive
same,outcome,[15],inactive
same,Potency,[16],inactive
same,Potency,[17],inactive
same,Potency,[18],inactive
same,Potency,[19],inactive
